aGal spleen mod = alpha-galactosidase A (human) modulation; actives 0.008% (n = 240,000); Potency, µM (highest dose often 80 µM), for inactives: at the top dose activity change, negative = inhibition, actives largely listed as inhibitors; P06280; human spleen homogenate, 4MU-alpha-Gal fluorescence, 40 min;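 note: potency is the fitted concentration of half-maximal effect; 0% = enzyme with vehicle and -100% = no enzyme basal signal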
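qHTS titration in buffer at pH 5.0. Alpha-galactosidase activity in spleen homogenate was measured via 4-methylumbelliferone release from 1 mM fluorogenic substrate after 40 min at 37C and a pH 10 stop. AC50 came from Hill fits of control-normalized data.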
PNC assembly inh = inhibitors of perinucleolar compartment assembly; PC3M PTB-GFP, PNC prevalence imaging, 16 h; hits give low values; activity change (PNC), negative = inhibition, % at 10 µM; actives 3.1% (n = 140,000); AID 2417;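 active = readout at or below -70, meaning at least 70% loss of cells showing the perinucleolar compartment, a nuclear body marking cancer cells; inconclusive = readout between -30 and a set limit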;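 note: plate controls were DMSO wells for no effect and camptothecin positive control wells for full effect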
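PC3M cells stably expressing PTB-GFP, 750–1000 cells/well, treated 16 h at 37 °C with compound (23 nl of library stock), in duplicate. After paraformaldehyde fixation and Hoechst stain, imaged at 20x; PNC prevalence scored by image analysis.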
HPGD inh = HPGD (human) dehydrogenase inhibition. actives 4.3% (n = 150,000). purified HPGD, NADH fluorescence kinetic, PGE2 substrate. AID 894. P15428. Potency, µM, for the others: at the top dose activity change, negative = inhibition, actives largely listed as inhibitors; active = well fitted inhibition curve with a large enough effect, not every such curve was filed as active; inconclusive = small, poorly fitted or top-dose-only effect, or another doubt; inactive = no such curve, though single readings can be large or run the other way; note: potency is the fitted concentration of half-maximal effect
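20 nM HPGD preincubated 15 min at room temperature with compound in 50 mM Tris-HCl pH 8, 0.01% Tween 20. Started with 1 mM NAD+ and 30 uM prostaglandin E2; NADH fluorescence (360/450 nm) read 5 times over 30-s intervals, last minus first.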
GLA inh pH 4.5 = blocks human alpha-galactosidase A at pH 4.5 | purified enzyme, 4-MU-alpha-Gal fluorescence, pH 4.5 | activity change, negative = inhibition, % at 105 µM | 230,000 tested, under 10 active | AID 1467;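 note: 0% = full activity with enzyme and -100% = basal without enzyme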
12-hLO inh = inhibitors of human 12-lipoxygenase (ALOX12). P18054. purified 12-hLO, xylenol orange hydroperoxide absorbance. Potency, µM (series often up to 57.1 µM), without a hit: at the top dose activity change, negative = inhibition, hits mostly inhibitors. actives 0.12% (n = 150,000). AID 1452; note: potency is the fitted concentration of half-maximal effect; nearly all actives have a fitted effect of over 55% in size
Target sequence (P18054 whole entry, looked up): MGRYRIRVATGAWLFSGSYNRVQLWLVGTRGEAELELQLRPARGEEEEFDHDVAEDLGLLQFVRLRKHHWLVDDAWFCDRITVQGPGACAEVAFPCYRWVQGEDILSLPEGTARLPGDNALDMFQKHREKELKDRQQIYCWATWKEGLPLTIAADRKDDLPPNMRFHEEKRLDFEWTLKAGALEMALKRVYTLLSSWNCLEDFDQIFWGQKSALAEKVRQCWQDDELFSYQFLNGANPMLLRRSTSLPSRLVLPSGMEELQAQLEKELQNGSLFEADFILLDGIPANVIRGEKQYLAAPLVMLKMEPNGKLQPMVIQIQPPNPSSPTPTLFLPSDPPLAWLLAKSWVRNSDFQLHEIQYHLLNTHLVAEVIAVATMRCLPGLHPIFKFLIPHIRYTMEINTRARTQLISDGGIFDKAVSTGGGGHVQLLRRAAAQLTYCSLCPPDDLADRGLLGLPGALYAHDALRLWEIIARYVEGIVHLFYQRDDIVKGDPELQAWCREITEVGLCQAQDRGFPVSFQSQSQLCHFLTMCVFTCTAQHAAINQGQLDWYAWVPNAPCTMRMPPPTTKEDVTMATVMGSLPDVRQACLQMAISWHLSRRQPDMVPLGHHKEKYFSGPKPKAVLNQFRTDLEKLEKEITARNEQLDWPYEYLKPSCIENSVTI
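Hydroperoxide output read as Fe(III)-xylenol orange absorbance, 573-to-405 nm ratio, after 30 min reaction with 40 uM arachidonic acid. Enzyme: 150 nM purified human 12hLO, 15 min compound preincubation; 25 mM Hepes pH 7.0, room temperature.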
ALDH1A1 block = inhibitors of human aldehyde dehydrogenase 1A1; actives 7.3% (n = 220,000); Potency, µM (titrated, usually from 75.3 µM), without a hit: top-dose activity, negative = inhibition, most hits filed as inhibitors; Purified ALDH1A1, NADH fluorescence, propionaldehyde substrate; P00352; active = well fitted inhibition curve with a large enough effect, not every such curve was filed as active; inconclusive = small, poorly fitted or top-dose-only effect, or another doubt; inactive = no such curve, though single readings can be large or run the other way;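 note: potency is the fitted concentration of half-maximal effect; plate controls were no enzyme wells and a reference inhibitor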
Starred values were filed as active, the others as inactive; ? = inconclusive; / = no result shown; [ ] = dose if it differs, or a comment. Shown are actives, neighbours in structure and some others; about 10% of the full set was active somewhere. Unless noted, calls come from the whole dose curve; as a rule, active = well fitted curve in the direction sought with a large enough effect; inconclusive = small, poorly fitted or top-dose-only effect, or another doubt; inactive = no such curve, though single readings can be large; an effect the other way counts as inactive or inconclusive. Unless noted, % is set by controls: 0 for no effect and ±100 for the full control effect.

SMILES | aGal spleen mod | PNC assembly inh | HPGD inh | GLA inh pH 4.5 | 12-hLO inh | ALDH1A1 block
Cc1cccc(-n2c(O)c(C=Nc3ccccc3-c3n[nH]c(=S)[nH]c3=O)c3ccccc3c2=O)n1 | 3% | / | / | -10 | / | ?
COc1ccc(N2C(=O)CC(N3CCN(Cc4ccc5c(c4)OCO5)CC3)C2=O)cc1 (configuration not stated) | 0% | / | / | -4 | / | 28µM*
CC(C)(C)c1cc(C(=O)NCCN2CCCC2)cc(C(C)(C)C)c1 | -19% | / | / | -6 | / | 8%
CCN(CC)S(=O)(=O)c1cccc(C(=O)NC(C(=O)NC2=NCCS2)C(C)C)c1 (configuration not stated) | -1% | -116* | -6% | 4 | -3% | -5%
COc1ccc(/C=C/C(=O)NC2CCCCCCC2)cc1S(=O)(=O)N1CCOCC1 | 7% | ? | 2% | -6 | -1% | ?
O=c1cc(CCl)nc2sc3ccccc3n12 | -10% | / | / | 6 | / | 4%
O=C(NCc1ccccc1)C1=C[C@@H](c2ccc(Br)cc2)C[C@@H](OCCCCO)O1 | -3% | / | / | 1 | / | 25µM*
C=Cc1c(C)c2cc3nc(cc4[nH]c(cc5nc(cc1[nH]2)C(C)=C5CCC(=O)O)c(CCC(=O)OC)c4C)[C@@]1(C)C3=CC=C(C(=O)OC)[C@H]1C(=O)OC (tested in a mixture with another compound) | 5%[29.1 µM] | / | -5% | 0 | -7%[25.6 µM] | 3%[20.9 µM]
C[N@+]1(CCC(=O)c2ccccc2)CC[C@H]2CC[C@H](C2)C1 | / | / | -5% | / | -2%[11.4 µM] | -8%[13.5 µM]
CCCCCCC#Cc1cc(OC)c(OC)cc1C(N1CC(C)c2ccccc21)N1CC(C)c2ccccc21 (configuration not stated) | -8%[17.5 µM] | / | / | / | / | ?
Cn1nnnc1SCC(=O)NC(=O)c1cccc([N+](=O)[O-])c1 | 4% | / | / | 2 | / | /
CN(C)c1ccnc2sc3c(NCC(O)CO)ncnc3c12 (configuration not stated) | 6% | 31 | -1% | -5 | 1% | ?
Cn1c(CCNC(=O)c2ccco2)nc2cc(NC(=O)C3CCCCC3)ccc21 | 8% | -114* | 4% | -5 | -2% | -9%
C/C(=N\Nc1ccc([N+](=O)[O-])cc1)c1ccc(N2CCOCC2)cc1 | -11% | / | / | 6 | / | /
CC1=NOC(=O)/C1=C\c1ccc(-c2ccc(Cl)c(C(=O)O)c2)o1 | -4% | / | / | -5 | / | 0.89µM*
O=C(c1ccc(Br)o1)N1CCN(C/C=C/c2ccccc2)CC1 | 6% | 18 | -1% | -3 | -16% | 1%
COc1cccc(C=NC=Nc2cccc(OC)c2)c1 | 5% | / | -11% | -1 | -1% | -4%
O=C1ON=C(c2ccc(Cl)cc2)/C1=C/c1ccc(O)cc1 | ? | / | / | / | / | 13µM*
CCN(CC)S(=O)(=O)c1ccc2c(c1)N(CC(=O)NCc1ccccn1)C(=O)CO2 | 6% | / | / | 5 | / | /
CN(C(=O)CSc1nc2ccc(Br)cc2c(=O)n1Cc1ccco1)C1CCS(=O)(=O)C1 (configuration not stated) | -2% | / | / | -7 | / | 13µM*
COc1cc(/C=C2\SC(=O)N(c3cccc(Cl)c3)C2=O)cc([N+](=O)[O-])c1O | 8% | / | / | -2 | / | 0.89µM*
CC(C)(C)Nc1nc(SCC(=O)Nc2ccccc2)nc(N2CCOCC2)n1 | 1% | / | / | -9 | / | ?
N#Cc1cccc(-c2cc(NCc3cccnc3)ncn2)c1 | -1% | / | / | / | / | ?
O=c1c(N2CCOCC2)nsnc1N1CCOCC1 | 2% | ? | / | -11 | -7% | 25µM*
CN(CCNC(=O)CCNC(=O)Cn1ccc2ccccc2c1=O)Cc1ccccc1 | 11% | -27 | / | -8 | -1% | -3%
SMILES | aGal spleen mod | PNC assembly inh | HPGD inh | GLA inh pH 4.5 | 12-hLO inh | ALDH1A1 block
CCOC(=O)C1CCc2sc(N)c(C#N)c21 (configuration not stated) | 3% | -135* | -16% | -1 | -14% | ?
O=C(CCc1ccc(O)cc1)c1c(O)cc(O)cc1O[C@H]1OC(CO)C(O)C(O)C1O (some centres not stated) | 1% | / | 25µM* | 7 | -4% | -9%
COc1ccc(NC(=O)CSc2nnnn2C)c([N+](=O)[O-])c1 | -1% | / | / | -3 | / | 28µM*
CC(=O)OCC1OC(n2c(Br)nc3c(=O)[nH]c(N)nc32)C(OC(C)=O)C1OC(C)=O (configuration not stated) | 0% | / | -16% | 10 | 0% | 16%
COC(=O)CSc1nnc(CNC(=O)c2cccs2)n1-c1cc(OC)ccc1OC | 7% | 1 | / | -10 | -4% | 20µM*
COc1ccc(S(=O)(=O)Nc2cc(C(=O)NC3CCCCCC3)ccc2N2CCOCC2)cc1 | 8% | 55 | -11% | -5 | -14% | 3.5µM*
CCOC(=O)c1c(-c2cccs2)csc1NC(=O)CSc1ncn[nH]1 | 13% | ? | ? | -14 | 4% | 20µM*
CCC(CC(C)(C)O)C(=O)NNC(=S)Nc1ccccc1 (configuration not stated) | -3% | / | / | 5 | / | 25µM*
CCOc1cc(CNCc2cccnc2)ccc1OCC(=O)NC(C)(C)C | -6% | / | / | -2 | / | -22%
O=C(c1ccncc1)N1CCC[C@@]2(CCN(Cc3cc(C(F)(F)F)cc(C(F)(F)F)c3)C2)C1 | -1% | / | -5% | / | -1% | 16%
Cc1ccsc1-c1n[nH]c(=S)n1CC(C)C | 4% | ? | -18% | 3 | -4% | 25µM*
Cc1cc(C(F)F)n2ncc(C(=O)NCc3ccccc3F)c2n1 | -14% | -6 | -18% | 3 | 2% | ?
CO[C@H]1[C@H](O[C@H]2O[C@@H](C)[C@@H](O[C@@H]3C[C@](C)(O)[C@H](O)[C@H](C)O3)[C@@H](N(C)C)[C@@H]2O)[C@@H](CC=O)C[C@@H](C)[C@@H](O[C@H]2CC[C@H](N(C)C)[C@H](C)O2)/C=C\C=C/C[C@@H](C)OC(=O)C[C@H]1O | 1%[29.1 µM] | / | -3% | 4 | 0%[25.6 µM] | 2%[20.9 µM]
CN(C)/N=C/C=C1\CC/C(=C\c2ccc(Br)cc2)C1=O | 5% | 20 | -13% | 4 | -10% | -4%
CC(NC(=O)C1CCCC1)c1ccc2c(c1)OCCO2 (configuration not stated) | 6% | -8 | -25% | 5 | -3% | 3%
COC(=O)c1ccc(C2/C(=C(/O)c3ccc(OC)cc3)C(=O)C(=O)N2Cc2ccco2)cc1 (configuration not stated) | -3% | -5 | -11% | / | -10% | 18µM*
Cc1nn(-c2ccccc2)c(C)c1/C=N/NC(=O)c1cc(C(C)(C)C)[nH]n1 | -1% | -83* | -27% | -10 | -2% | ?
COc1nccnc1NS(=O)(=O)c1ccc(N/C=C2\CCCCC2=O)cc1 | -9% | / | / | -12 | / | ?
CSc1ncccc1C(=O)OCc1cccc([N+](=O)[O-])c1 | 2% | / | / | 4 | / | -5%
CC1Cc2ccccc2N1C(=O)COC(=O)c1ccc(Br)o1 (configuration not stated) | -7% | / | / | -3 | / | 15%
Cc1c(-c2ccccc2)oc2c(C(=O)N3CCN(c4ccccc4F)CC3)cccc2c1=O | -3% | -19 | -5% | -1 | -2% | 11%
O=C(Nc1ccccn1)C(=O)Nc1ccccn1 | 8% | / | / | -5 | / | 8%
O=C(O)c1ccc(C(=O)O)c(C(=O)c2ccccc2)c1 | -2% | 0 | -14% | 4 | -3% | -3%
CCOC(=O)c1nn(-c2ccc(C)cc2)c(=O)c2c(N)scc12 | 1% | ? | -16% | -4 | ? | 18µM*
CC(C)C[C@@H](CC(=O)N[C@@H](CCCN)CC(=O)N[C@@H]1CCNC[C@H]1C(=O)N[C@H](CC(=O)N[C@@H](CCC(=O)O)CC(=O)O)Cc1ccccc1)NC(=O)[C@@H]1CNCC[C@H]1N | 13% | / | -5% | 0 | -3% | -7%

Compound activity: PubChem BioAssay, National Center for Advancing Translational Sciences (NCATS)
